# Experimental data: ChEMBL document CHEMBL1201862, “PubChem BioAssay data set” (2004)
# Hit rate of the full screen: of about 400,000 compounds, about 2,100 (0.53%) were called active. Roughly 14% stayed inconclusive and do not appear here. How the calls were made is not given here. The entries come from a sample that favours actives as a whole.
# Molecular target: Ataxin-2 (Homo sapiens) (UniProt Q99700)
# Assay: qHTS for Inhibitors of ATXN expression.
# Format: functional
# Chain of Ataxin-2 (Homo sapiens) (Q99700 whole entry): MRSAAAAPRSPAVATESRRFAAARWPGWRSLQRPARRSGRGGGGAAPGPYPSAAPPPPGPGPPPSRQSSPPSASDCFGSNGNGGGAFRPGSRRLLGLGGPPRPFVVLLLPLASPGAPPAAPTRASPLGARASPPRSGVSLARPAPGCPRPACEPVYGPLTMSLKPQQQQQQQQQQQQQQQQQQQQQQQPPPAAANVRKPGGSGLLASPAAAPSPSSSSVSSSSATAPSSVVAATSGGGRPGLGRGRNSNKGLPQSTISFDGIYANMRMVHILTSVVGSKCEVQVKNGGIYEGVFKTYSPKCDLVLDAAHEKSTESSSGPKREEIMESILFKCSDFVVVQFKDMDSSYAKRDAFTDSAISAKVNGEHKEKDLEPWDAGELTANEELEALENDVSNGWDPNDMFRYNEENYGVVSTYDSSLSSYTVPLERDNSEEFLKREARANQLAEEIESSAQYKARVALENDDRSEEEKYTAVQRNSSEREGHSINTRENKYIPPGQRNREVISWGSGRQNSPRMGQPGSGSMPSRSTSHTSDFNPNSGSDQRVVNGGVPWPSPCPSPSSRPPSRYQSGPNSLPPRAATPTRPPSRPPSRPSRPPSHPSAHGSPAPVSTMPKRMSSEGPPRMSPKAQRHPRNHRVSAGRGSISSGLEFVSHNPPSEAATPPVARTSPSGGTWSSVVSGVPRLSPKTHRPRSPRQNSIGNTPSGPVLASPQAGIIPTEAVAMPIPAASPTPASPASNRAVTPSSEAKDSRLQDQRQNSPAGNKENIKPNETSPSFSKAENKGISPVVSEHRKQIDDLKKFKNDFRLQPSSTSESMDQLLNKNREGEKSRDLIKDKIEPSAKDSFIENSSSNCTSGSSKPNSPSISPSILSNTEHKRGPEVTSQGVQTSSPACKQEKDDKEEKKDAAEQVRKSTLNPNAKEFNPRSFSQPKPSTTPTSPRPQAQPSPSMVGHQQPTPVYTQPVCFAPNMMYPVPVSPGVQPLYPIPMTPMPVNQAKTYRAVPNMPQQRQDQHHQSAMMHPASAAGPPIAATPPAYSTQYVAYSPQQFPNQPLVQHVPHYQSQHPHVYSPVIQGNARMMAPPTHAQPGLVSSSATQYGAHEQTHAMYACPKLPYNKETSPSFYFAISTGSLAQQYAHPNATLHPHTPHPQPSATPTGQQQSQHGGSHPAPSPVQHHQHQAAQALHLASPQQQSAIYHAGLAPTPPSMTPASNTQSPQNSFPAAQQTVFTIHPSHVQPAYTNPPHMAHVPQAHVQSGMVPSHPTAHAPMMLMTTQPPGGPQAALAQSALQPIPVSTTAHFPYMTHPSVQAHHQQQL
row,Structure (SMILES),Potency
1,CCN1CCCC(OC(=O)c2cc(-c3ccc(C)cc3)nc3ccccc23)C1 (stereo not given),inactive
2,N#Cc1c2ccc(OCC(N)=O)cc2n2ccccc12,inactive
3,CN(C)S(=O)(=O)c1cccc(NC(=O)Cn2cc(C(F)(F)F)cc(Cl)c2=O)c1,inactive
4,CCCCNC(=O)c1ccc(/C=C2\Oc3ccccc3N(C)C2=O)cc1,inactive
5,Cn1cnc([N+](=O)[O-])c1S(=O)(=O)Oc1ccc(Cl)cc1,31.6 µM (active)
6,CCCN1C(=O)c2cccc3c(N4CCCCC4)ccc(c23)C1=O,inactive
7,NC(=O)c1cccc2cc3ccccc3cc12,inactive
8,CCN(CC)S(=O)(=O)c1cc(NC(=O)C2CC(=O)N(Cc3ccccc3)C2)ccc1Cl (stereo not given),inactive
9,CNc1nc(-c2cccs2)cc(C(F)(F)F)c1C#N,inactive
10,O=C(Cn1cc(/C=C\[N+](=O)[O-])c2ccccc21)Nc1ccccc1,35.5 µM (active)
11,O=C(Nc1ccccc1)c1ncoc1-c1ccc(Cl)cc1,inactive
12,COc1ccccc1/C=C/C(=O)OCC(=O)NCc1ccc2c(c1)OCO2,inactive
13,COc1cc(/C=N/Nc2ccc([N+](=O)[O-])cc2S(=O)(=O)N2CCOCC2)cc(OC)c1OC,inactive
14,CNC(=O)c1cc(NC(=O)CCn2nc(-c3ccccc3)c3ccccc3c2=O)ccc1OC,inactive
15,Nc1cccn2c(-c3ccc(Cl)cc3)cnc12,inactive
16,Cc1c(N(C(=O)Cc2cccs2)C2(C(=O)NC3CCCC3)CCCCC2)c(=O)n(-c2ccccc2)n1C,inactive
17,C#CCOCCOCCOCCNc1nc(N2CCN(C(=O)CCCCCCCCCCNC(=O)[C@H](CCCCN)n3cc(C[C@@H](C)CC)nn3)CC2)nc(N2CCN(C(=O)CCCCCCCCCCNC(=O)[C@H](CCCN=C(N)N)n3cc(C[C@@H](C)CC)nn3)CC2)n1,20 µM (active)
18,Cc1ccc(Cn2c(=N)n(CC(=O)c3ccc([N+](=O)[O-])cc3)c3ccccc32)cc1,22.4 µM (active)
19,CCN1C=C(C(=O)OC)C(c2cccc(C)c2)C(C(=O)OC)=C1,inactive
20,CCOC(=O)c1cc2c(=O)n3ccccc3nc2n(C(C)C)/c1=N\C(=O)c1c(-c2c(F)cccc2Cl)noc1C,inactive
21,N=c1c(C(=O)NCC2CCCO2)cc2c(=O)n3ccccc3nc2n1Cc1ccccc1Cl (stereo not given),inactive
22,Cc1c(O)ccc2cc(S(=O)(=O)c3ccccc3)c(=O)oc12,inactive
23,O=C(O)c1ccccc1Nc1ccc([N+](=O)[O-])cc1,inactive
24,COC(=O)Cc1cc(=O)oc2c(C)c(O)ccc12,inactive

row,Structure (SMILES),Potency
1,CSc1ccccc1NC(=O)c1cc(-c2cccnc2)nc2ccc(Br)cc12,42.3 µM (active)
2,CO/C(O)=C1\C(C)=NC2=C(C(=O)CC(C)(C)C2)C1c1cnn(C)c1C (stereo not given),inactive
3,CCC/C=C/c1ccc(CN2C(C(C)C)C(=O)N(Cc3cn(CCC4OCCO4)nn3)CCS2(=O)=O)cc1 (stereo not given),35.5 µM (active)
4,CC(C)=CCC[C@H](C)C[C@@H]1Cc2nc(S)nc(O)c2[C@@H](c2ccc(F)cc2)O1,28.2 µM (active)
5,O=c1c2ccccc2oc2ccc(C#CC3(O)CCCCC3)cc12,28.2 µM (active)
6,NC(=S)c1cc2cc(Cl)ccc2oc1=O,inactive
7,CCc1ccc(OCCSc2nc3ccccc3n2CC(=O)N2CCCCC2)cc1,39.8 µM (active)
8,Cn1c(=O)c(=O)n(C)c2cc(S(=O)(=O)CCC(=O)NCc3ccccc3)ccc21,inactive
9,N#Cc1c(C(F)(F)F)cc(-c2cccs2)nc1N1CCCCC1,inactive
10,CCN1CCN(CC(=O)Nc2nc3ccc(C)cc3s2)CC1,inactive
11,O=C(N/N=C/c1ccc(N2CCOCC2)cc1)c1ccccc1NS(=O)(=O)c1cccs1,inactive
12,Cc1ccn2cc(-c3cc4ccccc4oc3=O)nc2c1,inactive
13,Oc1cccc2ccc(Nc3ccccn3)nc12,39.8 µM (active)
14,CC(OC(=O)c1ccc([N+](=O)[O-])s1)C(=O)NC1CCCCC1C (stereo not given),inactive
15,CN(C)c1ncc(C2=C(Cl)C(=O)C(N3CCCC3)=C(Cl)C2=O)s1,25.1 µM (active)
16,CCCC(=O)N(Cc1cc2cc(OC)ccc2nc1O)c1ccccc1OC,inactive
17,Cc1ccc(CSc2nnc([C@@H]3CCCN3C(=O)OC(C)(C)C)o2)cc1,inactive
18,Cc1cccc(-c2nnc(SCc3cc(=O)c4c(C)cc(C)cc4[nH]3)[nH]2)c1,39.8 µM (active)
19,CCOc1ccc2nc(N3CCOCC3)nc(C)c2c1,inactive
20,NC1=NC[C@H](c2ccccc2)N1CCc1cc(C(F)(F)F)cc(C(F)(F)F)c1,28.2 µM (active)
21,CN(Cc1ccccc1)S(=O)(=O)c1ccc(OCC(=O)N2CCC(C(N)=O)CC2)cc1,inactive
22,CN(CCC1CCCCO1)C(=O)CCc1nnc(CCCCc2ccccc2)o1 (stereo not given),inactive
23,CCOCCCn1c(=N)c(C(=O)NC(C)c2ccccc2)cc2c(=O)n3cc(C)ccc3nc21 (stereo not given),inactive
24,Cc1ccc(NC(=O)COC(=O)CSC(=S)N2CCOCC2)cc1,inactive

row,Structure (SMILES),Potency
1,COc1cc(/C=C2\SC(=S)N(C(C(=O)O)c3ccccc3)C2=O)ccc1O (stereo not given),17.8 µM (active)
2,O=C(Cc1ccc(Cl)cc1)NCCc1ccc(F)cc1,inactive
3,Cc1cc(C)c(C)c(S(=O)(=O)NCc2ccc(C(=O)N3CCN(C)CC3)cc2)c1C,inactive
4,CNC(=O)C(=O)Nc1cc2c3c(c1)CCC(=O)N3CCC2,inactive
5,Cn1c(=S)n(C)c2ccccc21,inactive
6,CC1C(=O)C(C)C(c2cc(Cl)ccc2O)NC1c1cc(Cl)ccc1O (stereo not given),39.8 µM (active)
7,CN(C)c1ccc(/C=N/N2CCN(c3ccccn3)CC2)cc1,inactive
8,Nc1ccc2nn(-c3ccccc3)nc2c1,inactive
9,O=C(Cc1ccccc1)Nc1ncccc1Cl,inactive
10,Cc1ccc(-n2nc(C)c(NC(=O)CCl)c2C)cc1C,35.5 µM (active)
11,Cc1ccc(S(=O)(=O)N2CC3(O)CN(C(=O)OC(C)C)N(C(=O)OC(C)C)CC3(OC(=O)NCc3ccccc3)C2)cc1 (stereo not given),22.4 µM (active)
12,Cn1/c(=N/N=C/c2ccccn2)sc2ccccc21,inactive
13,Cc1cc(C)c(C#N)c(SCC(=O)c2ccccc2)n1,inactive
14,COc1cc(OC)nc(C(NC(=O)C2CCN(Cc3c[nH]c4ccccc34)CC2)c2ccc(Cl)cc2)n1 (stereo not given),35.5 µM (active)
15,O=C1/C(=C/c2ccccc2Cl)SC(=S)N1CCCC(=O)N(CCO)c1ccccc1,31.6 µM (active)
16,COc1ccc(S(=O)(=O)N(C)C[C@H]2Oc3c(NC(=O)Nc4ccc(C(F)(F)F)cc4)cccc3C(=O)N([C@H](C)CO)C[C@@H]2C)cc1,22.4 µM (active)
17,COc1cccc(NC(=O)Cn2cc(C(=O)C3CCCCC3)c3ccccc32)c1,39.8 µM (active)
18,C/C(=N\NC(=O)C1CC1)c1ccc(OC(F)F)cc1,inactive
19,O=c1c2cc([N+](=O)[O-])cc([N+](=O)[O-])c2[nH]n1-c1ccccc1,22.4 µM (active)
20,COc1ccc(-c2cc3c(=O)n(CC(=O)NCc4ccc(Cl)cc4)ncn3n2)cc1,inactive
21,O=C(O)c1cc2cc(Cl)cc(Cl)c2oc1=O,inactive
22,COC(=O)c1c(NC(=O)c2ccc(S(=O)(=O)N3CC(C)OC(C)C3)cc2)sc2c1CCN(C)C2 (stereo not given),inactive
23,CCOc1ccccc1CNC(=O)C1CCN(c2nnc(C)c3c(C)n(-c4ccc(C)cc4)nc23)CC1,35.5 µM (active)
24,CCCCCCN1C[C@H](n2cc(C3CC3)nn2)[C@@H](O)C[C@@H]1c1ccc(C)cc1,35.5 µM (active)

row,Structure (SMILES),Potency
1,CC(C)c1ccc(-n2nc3ccc(N)cc3n2)cc1,inactive
2,CC(C)CN(CC(C)C)C(=O)c1cc2c(=O)n3ccccc3nc2s1,inactive
3,COc1cc(OC)cc(C(=O)NNC(=S)NC(=O)c2cccnc2)c1,inactive
4,Cc1cc(Br)ccc1SCC(=O)OCC(O)=C(C#N)c1nc2ccccc2[nH]1,39.8 µM (active)
5,CNC[C@@H](CC1CCCCC1)NC[C@H](CC(C)C)NCCc1cccc(C(F)(F)F)c1,15.8 µM (active)
6,Cc1csc(N2CCN(c3cc4c(cc3Cl)nc(-c3ccncc3)n4CCCN3CCCC3)CC2)n1,35.5 µM (active)
7,Cc1cc(C(=O)CN2C(=O)c3cccc(N)c3C2=O)c(C)n1Cc1cccs1,inactive
8,CCn1c(=N)c(C(=O)NCc2ccccc2)cc2c(=O)n3cc(C)ccc3nc21,inactive
9,CCn1ccc2c(OCC(=O)Nc3ccc(C)c(Cl)c3)cccc2c1=O,39.8 µM (active)
10,O=C(O)c1cccc(N2C(=O)c3cccc4c(Cl)ccc(c34)C2=O)c1,inactive
11,Cc1cc2c(cc1C)N(C(=O)CCl)CCN2C(=O)CCl,35.5 µM (active)
12,Clc1ccc(C2=Nn3c(nnc3-c3cc(-c4ccccc4)[nH]n3)SC2)cc1,35.5 µM (active)
13,COc1ccc2nc(N3CCCC(O)C3)c(C#N)cc2c1 (stereo not given),inactive
14,CC(C)c1ccc(NC2=NC(=N)c3ccccc32)cc1,39.8 µM (active)
15,CC(C)OCCCNC(=O)CN1C(=O)c2cccc3cccc1c23,inactive
16,CC(OC(=O)C1COc2ccccc2O1)C(=O)c1ccccc1 (stereo not given),inactive
17,O=C1OCCN1C(=O)[C@H]1[C@H](c2ccc(Cl)cc2)C(c2ccccc2)=NN1c1ccccc1,inactive
18,CCn1c2ccccc2c2nc3cc(C(=O)O)ccc3nc21,inactive
19,Cc1ccc(C(=O)N2N=C(c3ccc(Br)cc3)CC2c2ccccc2O)cc1 (stereo not given),42.3 µM (active)
20,Cc1ccc(C)c(OCCn2nnc3ccccc32)c1,inactive
21,Cc1ccc(SCc2c(C(=O)N/N=C/c3ccoc3)nnn2-c2nonc2N)cc1,inactive
22,O=C(NNC(=O)c1cc(-c2cccnc2)nc2ccccc12)Nc1ccc(Cl)cc1,inactive
23,O=C(c1ccc(S(=O)(=O)N2CCCCC2)cc1)N1CCc2ccccc2C1,inactive
